Results filed as inconclusive are left out. Calls of active or inactive are those of the source. Calls come from the whole dose curve; as a rule, active = well fitted cell-killing curve with a large enough effect in the repeat runs; inconclusive = weak or mixed curves, or effect the other way; inactive = no such curve, though single readings can be large or run the other way.
assay: qHTS assay to identify small molecule antagonists of the progesterone receptor (PR) signaling pathway - cell viability counter screen (AID 1346798); conditions: PR-UAS-bla HEK293T viability, CellTiter-Glo luminescence, 16 h; series mostly up to 92.4 µM; activity change, negative = cytotoxicity: at the top concentration; note: nearly all actives have a fitted effect of over 50% in size
Source text: National Center for Advancing Translational Sciences [NCATS]
NIH Chemical Genomics Center [NCGC]
U.S. Environmental Protection Agency [EPA]
National Institutes of Environmental Health Sciences [NIEHS]
National Toxicology Program [NTP]
U.S. Food and Drug Administration [FDA]
Progesterone receptor (PR), a nuclear hormone receptor, plays an important role in development, metabolic homeostasis and reproduction. It is activated by the steroid hormone progesterone. Endocrine disrupting chemicals (EDCs) and their interactions with steroid hormone receptors like PR causes disruption of normal endocrine function. To identify the compounds that inhibit PR signaling, a PR-UAS-bla GripTite cell line i.e. PR-UAS-bla HEK293T (Invitrogen, Carlsbad, CA, USA) containing a beta-lactamase reporter gene under the control of an UAS response element was used to screen Tox21 10K compound library. The cytotoxicity of the Tox21 compound library against the PR-bla cell line was tested in parallel by measuring the cell viability using CellTiter-Glo assay in the same wells.
Tox21 Assay Protocol Summary:
PR-UAS-bla HEK293T cells were dispensed at 3,000 cells/4 uL of assay medium containing 2% charcoal stripped FBS per well into black wall/clear-bottom 1536-well plates using a Multidrop Combi (ThermoFisher Scientific, Waltham, MA) dispenser. After the assay plates were incubated at a 37C and 5% CO2 for 4 hr, 23 nL of compounds dissolved in DMSO, positive controls or DMSO only was transferred to the assay plate by a Pintool station (Kalypsys, San Diego, CA), followed by addition of 1 uL of R5020 in assay medium using a Flying Reagent Dispenser (FRD, Aurora Discovery, San Diego, CA). The plates were incubated at 37C and 5% CO2 for 16 hr. Then 1 uL of LiveBLAzer B/G FRET substrate was added using a Flying Reagent Dispenser, the plates were incubated at room temperature for 2 hours, and fluorescence intensity was measured by an Envision plate reader (PerkinElmer, Shelton, CT). For cell viability readout that measures cytotoxicity, 4 uL/well of CellTiter-Glo reagent was added into the assay plates using a FRD. After 30 min incubation at room temperature, the luminescence intensity in the plates was measured using a ViewLux (PerkinElmer) plate reader.
% is set by controls: 0 for no effect and ±100 for the full control effect.

| SMILES | activity change, negative = cytotoxicity |
| --- | --- |
| O=C(OCC(COC(=O)c1cccnc1)(COC(=O)c1cccnc1)COC(=O)c1cccnc1)c1cccnc1 | -3.91% [at 42.5 µM] (inactive) |
| NCCN1CCOCC1 | -24% (inactive) |
| OCCN(CCO)c1cccc(Cl)c1 | -3.25% (inactive) |
| CC(=O)N[C@@H](CCC(=O)O)C(=O)O | 7.24% [at 42.5 µM] (inactive) |
| CC(C)(C)OC(=O)c1ccc(O)cc1 | 30% (inactive) |
| OCCCCC(O)CO (stereo not given) | 15.6% (inactive) |
| Cc1ccc(C=O)cc1C | 3.58% (inactive) |
| CN=C(NC#N)Nc1ccc(C2=NNC(=O)CC2C)cc1 (stereo not given) | -0.168% [at 42.5 µM] (inactive) |
| CN1CCN(CC(=O)N2c3ccccc3C(=O)Nc3cccnc32)CC1 | 1.84% [at 8.39 µM] (inactive) |
| C[Si](C)=O | 4.63% [at 8.39 µM] (inactive) |
| CCN1CCc2nc(N)oc2CC1 | 22.3% [at 42.5 µM] (inactive) |
| C[C@@H]1O[C@@H](O[C@@H]2[C@@H](O)[C@H](OCCc3ccc(O)c(O)c3)O[C@H](CO[C@@H]3O[C@H](CO)[C@@H](O)[C@H](O)[C@H]3O)[C@H]2OC(=O)/C=C/c2ccc(O)c(O)c2)[C@H](O)[C@H](O)[C@H]1O | -0.236% (inactive) |
| O=C(O)c1ccc(Cl)cc1Cl | 27% (inactive) |
| CC(=O)c1sc(C)nc1C | 3.78% (inactive) |
| CCCC/C=C/C=C\C=O | -26% (inactive) |
| Cc1cccc2nccnc12 | 0.31% (inactive) |
| O=C(/N=N/C(=O)OCc1ccccc1)OCc1ccccc1 | 15% (inactive) |
| C[C@@H](O)[C@H]1C(=O)N2C(C(=O)O)=C(SCCN=CN)C[C@H]12 | 3.54% [at 42.5 µM] (inactive) |
| O=C(OCC1(COC(=O)c2cccnc2)CCCC(COC(=O)c2cccnc2)(COC(=O)c2cccnc2)C1O)c1cccnc1 | -13.8% [at 42.5 µM] (inactive) |
| CC(=O)CCCCn1c(=O)c2c(ncn2C)n(C)c1=O | 2.28% [at 42.5 µM] (inactive) |

| SMILES | activity change, negative = cytotoxicity |
| --- | --- |
| CC(C)OC(=O)CCCCC(=O)OC(C)C | -12.2% (inactive) |
| CCN(CC)CC(=O)Nc1c(C)cccc1C | 5.17% [at 42.5 µM] (inactive) |
| CO[C@@H]1[C@@H](OC(N)=O)[C@@H](O)[C@H](Oc2ccc3c(O)c(NC(=O)c4ccc(O)c(CC=C(C)C)c4)c(=O)oc3c2C)OC1(C)C | 23.9% [at 42.5 µM] (inactive) |
| C=CC(OCC)OCC | 9.98% (inactive) |
| O=C(O)CCSSCCC(=O)O | -7.09% (inactive) |
| O=P(O)(O)OP(=O)(O)O | 6.17% (inactive) |
| CC(=O)c1ccc2c(c1)Cc1ccccc1-2 | 15.6% (inactive) |
| O=S(=O)(O)c1cc(O)c2ccc(Nc3ccccc3)cc2c1 | -10.5% (inactive) |
| COc1ccc2nc(SCc3ncc(C)c(OC)c3C)[nH]c2c1 | 0.18% [at 42.5 µM] (inactive) |
| Nc1ccc(S(=O)(=O)Nc2ccc(Cl)nn2)cc1 | 2.21% [at 42.5 µM] (inactive) |
| O=C(O)c1cc(Br)c(O)c(Br)c1 | 4.12% (inactive) |
| CCCCOC(=O)c1ccccc1 | 3.65% (inactive) |
| Cc1c(I)c(=O)n(-c2ccccc2)n1C | 0.923% [at 42.5 µM] (inactive) |
| CCCCCCCCCC(C)=O | -8.09% (inactive) |
| C[Si](C)(C)C | 12.7% (inactive) |
| CC(C)CC(C)CC(C)CC(C)COC(=O)c1ccccc1C(=O)OCC(C)CC(C)CC(C)CC(C)C (stereo not given) | -1.58% (inactive) |
| CCCCNC1CC(C)(C)NC(C)(C)C1 | -0.954% (inactive) |
| O=C(CCNNC(=O)c1ccncc1)NCc1ccccc1 | -5.42% [at 42.5 µM] (inactive) |
| Cc1cc(Cl)c(C)cc1Cl | -7.46% (inactive) |
| Cc1[nH]cnc1-c1ccc(Cl)cc1 | -3.05% [at 42.5 µM] (inactive) |
